This is part of a sample that, as a whole, favours compounds with a hit. Of some 79,000 tested, about 15% had one in any assay. Active and inactive are the calls of the source. Cut-off read from the data, not from the text of the source: active = growth inhibition above about 70%; inactive = the rest.
Tests used:
[1] = NCI Yeast Anticancer Drug Screen. Data for the rad50 strain (AID 155);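 note: 0% = growth of vehicle-only cultures of the same strain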; details: S. cerevisiae rad50 strain growth inhibition; at 50.0 µM; stronger effect = higher value
How it was run: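 Compounds were tested on a yeast strain with an engineered DNA damage repair alteration; the reported value is growth inhibition normalised to vehicle treatment.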

[2] = NCI Yeast Anticancer Drug Screen. Data for the mec2-1 strain (AID 157); details: S. cerevisiae mec2-1 strain, at 50.0 µM, stronger effect = higher value
How it was run: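 Test agents were screened against the mec2-1 yeast strain, with defined DNA repair or cell cycle alteration. Growth was scored as inhibition against vehicle-only controls.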

[3] = NCI Yeast Anticancer Drug Screen. Data for the sgs1 mgt1 strain (AID 161);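 note: 0% = growth of cultures given vehicle only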; details: S. cerevisiae sgs1 mgt1 strain, at 50.0 µM, stronger effect = higher value
How it was run: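 Mutant yeast exposed to compound; growth scored against vehicle-only wells.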

[4] = NCI Yeast Anticancer Drug Screen. Data for the cln2 rad14 strain (AID 165);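 note: 0% = growth equal to vehicle treated cultures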; details: S. cerevisiae cln2 rad14 strain, at 50.0 µM, stronger effect = higher value
How it was run: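 Growth of compound-exposed yeast (cln2 rad14 genotype) measured and expressed as inhibition relative to vehicle.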

[5] = NCI Yeast Anticancer Drug Screen. Data for the bub3 strain (AID 167); details: S. cerevisiae bub3 mutant strain, at 50.0 µM, stronger effect = higher value
How it was run: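 Growth of a checkpoint-deficient yeast mutant is measured after compound exposure. Values represent inhibition relative to vehicle.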

[6] = NCI Yeast Anticancer Drug Screen. Data for the mlh1 rad18 strain (AID 175); details: S. cerevisiae mlh1 rad18 strain growth inhibition; at 50.0 µM; stronger effect = higher value
How it was run: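 In this whole-cell yeast screen, a strain with altered DNA damage repair is challenged with compound, and its growth is measured against matched vehicle-treated controls.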

Measured: growth inhibition

NC(N)=Nc1nn[nH]n1
inactive: [1] 3.25% | [2] -8.25% | [3] -13.7% | [4] -0.85% | [5] 0.35% | [6] -5.6%

CC1(C)CN1C1=C(F)C(=O)C(N2CC2(C)C)=C(F)C1=O
inactive: [1] 36.5% | [2] 68.2% | [3] 50.5% | [4] 8.45% | [5] 47.3%
active: [6] 74.3%

CN(C)C(=O)Oc1ccc(Cl)cc1Cl
inactive: [1] 9.2% | [2] 18.1% | [3] -5.8% | [4] -7.3% | [5] -9.35% | [6] 32.6%

O=C(Nc1ccc(N(CCCl)CCCl)cc1)c1ccc([N+](=O)[O-])cc1
inactive: [1] 20.1% | [2] 0.75% | [3] 3% | [4] -23.6% | [5] -1.05% | [6] -2.6%

COc1cc(N(CCCl)CCCl)c(OC)cc1C=Nc1cccc(Cl)c1
inactive: [1] 31.4% | [2] 10.3% | [3] 44.4% | [4] 10.6% | [5] 24.6% | [6] 34.2%

C=C(C)c1ccccc1 (tested in a mixture with another compound)
inactive: [1] 28% | [2] 9.05% | [3] -19.9% | [4] -8.8% | [5] -3.2% | [6] 10.6%

CCC(C)c1ccc(O)cc1 (stereo unspecified)
inactive: [1] 3.5% | [2] -2.9% | [3] -5.95% | [4] -16.1% | [5] -5% | [6] -4.65%

[CH3][Sb]1([CH3])([I])[CH2]CC[CH2]1
inactive: [1] -6.55% | [2] -5.35% | [3] -5.75% | [4] -11.1% | [5] 27.2% | [6] 33.9%

CCCCCCCCP(=O)(O)OP(=O)(O)OCC1OC(n2ccc(N)nc2=O)C(O)C1O (stereo unspecified)
inactive: [1] -11.2% | [2] -20.1% | [3] -9.55% | [4] 7.15% | [5] -12.2% | [6] -9%

CCN(CC)C(=S)[S][Pb]([CH2]C)([CH2]C)[CH2]C
inactive: [1] 3.5% | [2] 9.25% | [3] 30.2% | [4] 16.9% | [5] -1.35% | [6] 10.2%

CC1(C)N=C(N)N=C(N)N1c1ccc(CCc2ccc(S(=O)(=O)F)cc2Cl)c(Cl)c1
active: [1] 99.4% | [2] 99.7% | [3] 99.7% | [4] 81.5% | [5] 99.2% | [6] 99.5%

CCC(=O)OC1(c2ccccc2)CCN(C/C=C/c2cccc3ccccc23)CC1
active: [1] 86.3% | [2] 76.2% | [3] 89% | [5] 83% | [6] 87.2%
inactive: [4] 62.8%

CCOC(=O)/C=C1/C=C(C)CC(C)(C)C1 (tested in a mixture with another compound)
inactive: [1] -0.3% | [2] -58.7% | [3] -9.1% | [4] -40.5% | [5] 19% | [6] 1.7%

CC(=O)Cc1ccc2c(c1)OCO2
inactive: [1] 13.2% | [2] -11.4% | [3] -0.35% | [4] 1.1% | [5] -16.9% | [6] 22.9%

CCCCS(=O)CCC(N)P(=O)(O)O (stereo unspecified)
inactive: [1] -50.6% | [2] -54% | [3] -52.8% | [4] -9.9% | [5] 1% | [6] -38.2%

O=[N+]([O-])c1cccc(N=Nc2ccc(N(CCCl)CCCl)cc2)c1
inactive: [1] -23.4% | [2] 0.6% | [3] -2.55% | [4] -27.2% | [5] 4.65% | [6] 11.6%

Cc1ccc(OP(=O)(Oc2ccc(C)cc2)Oc2ccc(C)cc2)cc1.Cc1ccc(OP(=O)(Oc2ccc(C)cc2)Oc2ccc(C)cc2)cc1.Cc1ccc(OP(=O)(Oc2ccc(C)cc2)Oc2ccc(C)cc2)cc1.Cc1ccc(OP(=O)(Oc2ccc(C)cc2)Oc2ccc(C)cc2)cc1.[O-][Cl+3]([O-])([O-])O.[Zn+2]
inactive: [1] 3.45% | [2] 9.9% | [3] 0.55% | [4] 6.45% | [5] 5.1% | [6] -21.9%

COc1cc2c(cc1OC)-c1c3c(cc4c1[C@@H](C2)N(C)CC4)OCO3
inactive: [1] -23.8% | [2] -12.8% | [3] -12.8% | [4] -1.9% | [5] -21.7% | [6] -17.6%

O=Cc1ccccc1O.O=Cc1ccccc1O.O=Cc1ccccc1O.[La]
inactive: [1] -1.05% | [2] -6.95% | [3] 4.7% | [4] -10.1% | [5] 4.8% | [6] 16.9%

NC(=O)OC(CCl)CCl
inactive: [1] 35.2% | [2] -10.1% | [3] -9% | [4] -13.3% | [5] -10% | [6] -4.3%

CC1(C)N=C(N)N=C(N)N1c1ccc(CCc2cc(Cl)ccc2S(=O)(=O)F)c(Cl)c1
active: [1] 99.5% | [2] 99.7% | [3] 99.7% | [4] 99.2% | [5] 99.3% | [6] 99.5%

O=NNc1cncc(NN=O)n1
inactive: [1] -37.9% | [2] 1.1% | [3] -2.8% | [4] -14.9% | [5] -4.95% | [6] 3.75%

COc1ccc(C)cc1C(=O)C[n+]1ccc2ccccc2c1
inactive: [1] -10.4% | [2] -0.8% | [3] -25.1% | [4] -21.4% | [5] -6.5% | [6] 0.15%

CN1CN(c2ccccc2)C2(CCN(CCc3cc4ccccc4o3)CC2)C1=O
inactive: [1] -30.9% | [2] -10.1% | [3] -12.8% | [4] -28.9% | [5] 3.4% | [6] -22.2%

[Se]=P(NC1CCCCC1)(NC1CCCCC1)NC1CCCCC1
inactive: [1] 14.5% | [2] -0.9% | [3] 2% | [4] 5.1% | [5] 3.25% | [6] 17.9%

CCCC1(C(C)C)C(=O)NC(=S)NC1=O
inactive: [1] 10.7% | [2] -7.2% | [3] -1.9% | [4] 6.55% | [5] -10.6% | [6] -24.1%

CC1CC(C)OP(Oc2ccccc2)O1 (stereo unspecified)
inactive: [1] -24.6% | [2] 4.05% | [3] -21.8% | [4] -15.7% | [5] -7.15% | [6] -10.5%

COc1ccc(C2=CCN(c3ccc(C)cc3)P(=O)(N(CCCl)CCCl)O2)cc1 (stereo unspecified)
inactive: [1] 46.8% | [3] 68.9%
active: [2] 74% | [4] 81.1% | [5] 90.8% | [6] 77.4%

OCCCNCc1cccnc1
inactive: [1] 9.55% | [2] -3.05% | [3] -0.75% | [4] 29.2% | [5] -3.8% | [6] 25.9%

Nc1cccnc1
inactive: [1] -29.1% | [2] -35.5% | [3] 23.8% | [4] -1.55% | [5] -23.6% | [6] -5.65%

CC(=O)[CH-]C(C)=O.CC(=O)[CH-]C(C)=O.CC(=O)[CH-]C(C)=O.[Cl-].[Hf+4]
inactive: [1] 3.85% | [2] -1.25% | [3] -16.6% | [4] 21.4% | [5] -9.75% | [6] -6.35%

O=C(CN1C(=O)c2ccccc2C1=O)OCCNCCCl
active: [1] 98.2% | [2] 96.5% | [3] 98.1% | [4] 95.9% | [5] 97.4% | [6] 98.5%

O=S=NN(CC(Cl)c1ccccc1)CC(Cl)c1ccccc1 (stereo unspecified)
inactive: [1] 10.1% | [2] -8.5% | [3] 19.9% | [4] -47.5% | [5] 22.9% | [6] 7.7%

CCCCCCCCCCCCCCCC[As](=O)(O)CCCCCCCCCCCCCCCC
inactive: [1] -6.35% | [2] 13.7% | [3] -17.8% | [4] 4.25% | [5] 7.2% | [6] 8.55%

[CH3][Sn]([CH3])([O]S(=O)c1ccc(Cl)cc1)[O]S(=O)c1ccc(Cl)cc1 (stereo unspecified)
inactive: [1] 15.7% | [2] -9.3% | [3] -19.8% | [4] 14.7% | [5] -4.7% | [6] -11.1%

Cc1cc(-n2c(/C=C/c3ccc(Cl)cc3)nc3cc(Cl)ccc3c2=O)on1
inactive: [1] -27.2% | [2] -34.3% | [3] -12.8% | [4] -0.1% | [5] -9.75% | [6] -10.8%
